Data as given in the supplement of paper PMC3334620.
Whole data set: some 33,000 sequences, median “E-score (-0.5 to 0.5)” near -0.035, cut for the highest 2% near 0.34. For the sample, the highest values were picked, then their nearest neighbours and some sequences at random.

biological target: T1, Mot3 (UniProt P54785); test: PBM E-score (8-mer binding enrichment) (E-score (-0.5 to 0.5)); higher = stronger / more preferred TF binding; details: protein concentration: 200 nM; construct: GST-full length
T1 sequence: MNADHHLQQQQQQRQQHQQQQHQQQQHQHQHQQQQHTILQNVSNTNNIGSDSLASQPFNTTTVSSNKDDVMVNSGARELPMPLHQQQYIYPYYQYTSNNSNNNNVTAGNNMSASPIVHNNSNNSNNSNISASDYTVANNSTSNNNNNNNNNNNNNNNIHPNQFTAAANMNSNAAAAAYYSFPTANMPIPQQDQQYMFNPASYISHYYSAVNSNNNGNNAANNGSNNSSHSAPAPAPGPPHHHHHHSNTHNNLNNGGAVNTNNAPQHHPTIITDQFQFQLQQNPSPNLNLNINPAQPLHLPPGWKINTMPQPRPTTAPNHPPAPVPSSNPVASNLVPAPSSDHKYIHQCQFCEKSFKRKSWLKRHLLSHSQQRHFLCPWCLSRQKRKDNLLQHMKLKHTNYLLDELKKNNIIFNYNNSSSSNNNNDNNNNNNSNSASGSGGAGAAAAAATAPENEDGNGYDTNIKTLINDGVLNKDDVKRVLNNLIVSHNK
Method in brief: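 GST-tagged yeast TFs (full-length or DNA-binding domain) were made by PURExpress in vitro transcription/translation and applied at about 100-200 nM to universal all-10-mer Agilent arrays. The arrays were made double-stranded by primer extension, on fresh or once-stripped slides. Bound protein was detected with fluorescent anti-GST, and scans were normalised with masliner. Each ungapped eight-base word, pooled with its reverse complement, received an E-score (modified Wilcoxon-Mann-Whitney statistic) from the Universal PBM Analysis Suite.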

Sequence | PBM E-score
GGGCAAGA | 0.0525
CACATGAA | 0.185
GCGGACAC | -0.3
AAAGGTAC | 0.42
ATAAAGCA | -0.12
AGGTACAG | 0.332
ATACATGC | 0.361
CCAAGGCC | -0.14
ACCTGTTA | 0.167
ACAGTTCT | -0.132
CTACAGGC | 0.354
CAACACGC | 0.322
TACCTACA | 0.381
ATTACAAA | 0.347
CGCAGCCC | -0.265
CCTAGGCC | -0.0992
GTCGTGGA | -0.26
AGATACCT | -0.096
GGGCAAAC | 0.0101
CCGTATAG | -0.208
ATAGGGAA | 0.00264
ACGATCTC | -0.198
ACACGGTG | 0.335
AGCCTTAA | 0.158
GACCTACA | 0.045

Sequence | PBM E-score
AGGTAACA | 0.357
TAGTGTAA | 0.206
CTTAAGAC | -0.0312
ATTCTGTC | -0.0735
AGGCAAAC | 0.482
ACAGGTAG | -0.0129
CGTAGCCA | -0.208
ACTTACAC | 0.217
CAACCAGA | 0.0325
AGGCACTA | 0.484
CTAAGGCA | 0.452
AACACGGT | 0.353
CAATTGAA | -0.0107
CCTATTAA | 0.273
GTCGTGTA | 0.376
TTTACAAA | 0.331
ATGCTCTG | -0.203
CATGTTTC | 0.24
AGGTCTTC | -0.0921
GCGTTACC | 0.0266
ATCCACGG | -0.0193
CAGGCATA | 0.319
CTTAGGTA | 0.139
GGTGCCAA | -0.14
CAAAGGAG | -0.0795

Sequence | PBM E-score
CATGTATC | 0.277
CTGTATAA | 0.0988
ACGCGTAA | 0.317
GTGTTAAC | 0.352
CGCCCCCG | -0.351
ACTACGTG | 0.0857
ATACACAA | 0.324
AAATTGGA | -0.0378
CTCTACCA | -0.192
GCCGTGGA | -0.169
CGGAACAG | -0.216
TACATCTA | 0.227
ATTGCCTC | 0.331
ACGGCACT | -0.139
ACGCACGG | 0.0438
GGGTACCA | -0.0217
CAATTGCA | -0.0452
TACATGGA | 0.346
CGGCACCG | -0.0283
CAAGGAAA | 0.317
ACACTGAC | 0.196
ACAGGCCT | 0.00325
ATAGGCAA | 0.486
CCCTTGCG | -0.214
GTTAGGCA | 0.454

Sequence | PBM E-score
AAACTTCC | -0.145
CGAATAAC | 0.0678
ATCAACAA | 0.224
CAACTGAG | 0.00667
CTTCACGC | 0.151
CTGTGTAA | 0.41
ACAACGAT | 0.155
AGCAGGTC | -0.0131
GAGGCCCC | -0.242
AACATGAA | 0.305
GGGAACAC | 0.0104
ACTGTGTC | 0.112
GGTACTCA | 0.0108
CTTTGTAC | 0.193
GACAGGAA | 0.374
CGAAACTA | -0.136
ATGTGTAC | 0.285
ATAGGTAG | 0.109
ACTATGTC | 0.104
GGCACGCC | 0.237
AGTCACCG | 0.0455
AAGGAAGA | -0.0092
ACAGCGGC | -0.112
CCTCGAGG | -0.336
AGGTACCT | 0.434

Sequence | PBM E-score
GCGTAGAA | 0.232
ATTTAACA | 0.354
AGGTAATG | 0.279
ACAATGGT | -0.058
CGTGTAAA | 0.438
AATAACAC | 0.31
AAAGCGTG | 0.0569
AATCTACT | -0.0291
CGGGCCAC | -0.257
AAATGTTA | 0.288
CGCACGGA | -0.207
AGAGCACC | -0.233
AGAGTGAT | 0.105
CCAGGAGC | -0.247
AAGGCATA | 0.321
CGTGTTAG | 0.354
GGGAACGA | -0.122
AGGATCGA | -0.0463
GGTGCGAC | -0.251
ATCAGGAC | -0.157
AGACGTTC | -0.008
GAGGGACC | -0.298
AGGCAACC | 0.483
GAGAAGGC | 0.258
CTTGTTAC | 0.158

Sequence | PBM E-score
ACACCTAA | 0.168
ACGCTTTG | -0.111
ATCATGTG | 0.198
GCGTAATA | 0.308
CACATGTC | 0.196
AAGAACTG | -0.196
CAATTACA | 0.378
ATTCAATA | 0.0942
ATTACACC | 0.299
AGAAGGAG | -0.107
ATTTTTAA | 0.156
ACGTGTAA | 0.414
CCGGCGAC | -0.266
CAGTTAAA | 0.0473
ACAACTGG | -0.229
CTGCCTTA | 0.059
ACCGTGTA | 0.397
GCGCTCCA | -0.136
ATGCTGCC | -0.0402
CCTGTGTC | 0.194
AATTACCC | -0.0825
GAAGGTAA | 0.397
GGCACGTA | 0.363
CCACACCG | -0.0267
ACCGTGTG | 0.175

Sequence | PBM E-score
GCAGGAAA | 0.451
GTAAGGGA | 0.145
CAAGGCAC | 0.488
ACGAACCT | -0.0403
CCCCTAAG | -0.313
GGTGTTAA | 0.28
ACTATTAC | 0.25
AGGACACG | 0.071
GTGATAGA | -0.0161
CAAGAGGA | 0.038
TACAGCGA | -0.184
ATGCCTCA | 0.111
AAGCAAGA | 0.0175
CTGCTGAC | 0.0167
AGAGGCAC | 0.465
CGGGCAAC | -0.129
ATACAGGC | 0.333
CACACGGA | 0.0661
GTTGCTTA | 0.0798
CACCAGGA | -0.104
ATCAGGCG | 0.0225
TAACACGA | 0.402
TGGCCACA | -0.096
AAATGCAC | 0.0764
GTGTAAAC | 0.387

Sequence | PBM E-score
GGTGTAAC | 0.164
CAGGTGCA | 0.0796
TAGTAATA | 0.182
CGGAACTA | -0.265
AGAGAGAG | -0.326
ACGAACAT | 0.109
TCAAGACA | -0.0248
ATACACGC | 0.37
GAGGAAAC | -0.027
TCAGGCCA | -0.0359
TACTGAGA | -0.0385
GCCCGATA | -0.181
GCTACAGC | -0.167
AAATGTAG | 0.151
CTTGTAAC | 0.281
GAAAGGCC | -0.0302
ATAACATG | 0.36
ACATGTAA | 0.437
GACTGCTA | -0.251
ATTGGCCG | -0.176
ATGTTAAG | 0.37
CTCGTGGA | -0.234
CTTGTTAA | 0.355
GTTCCTGA | 0.428
ACGGCGTG | 0.0736

Sequence | PBM E-score
CGCCTACA | 0.224
ACAATTCC | -0.0244
AACACGGA | 0.252
AGGCAAAG | 0.472
CGTGCCTC | 0.469
AACCAGCT | 0.0762
AATGTAGA | 0.221
GCTGTATA | 0.145
ACAGGAAC | 0.466
CGTTAACA | 0.244
GCACACCA | 0.143
AATACACT | 0.259
CGTAGCGA | -0.285
AAACACGA | 0.292
AGCACAAG | 0.0406
CCCTGGTC | -0.315
ACCGGCCG | -0.21
CGTGTAGC | 0.228
GAAAGGAC | -0.118
